Source: PubChem BioAssay
Active and inactive are the calls of the source. Unless noted, how the calls were made is not given here.

How the values were obtained:
[1] = compounds binding Alexa647 anti-His antibody – biochemical, small-molecule microarray, 635 nm fluorescence, artefact control for SMM control protein annotation, primary screen (AID 1128); details: higher = more signal;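 further: score merges feature fluorescence with signal-to-noise for each printed compound spot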
[2] = system: Human papillomavirus type 1a E7 protein (residues 1-88); test: HPV1a E7 small-molecule binders, primary screen, biochemical, small-molecule microarray, residues 1-88, 635 nm (AID 1129); details: small-molecule microarray binding, fluorescence 635 nm; higher = more signal
[3] = biological target: Focal adhesion kinase 1 (Homo sapiens) (UniProt Q05397); test: PTK2 protein binding on printed compound slides – biochemical, small-molecule microarray, 635/667 nm fluorescence, BSA, DTT, primary screen (AID 1130); details: 635 nm fluorescence, higher = more signal;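 further: composite of spot emission at 667 nm and signal to noise over triplicate slides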
Focal adhesion kinase 1 (Homo sapiens), sequence (Q05397 whole entry, looked up): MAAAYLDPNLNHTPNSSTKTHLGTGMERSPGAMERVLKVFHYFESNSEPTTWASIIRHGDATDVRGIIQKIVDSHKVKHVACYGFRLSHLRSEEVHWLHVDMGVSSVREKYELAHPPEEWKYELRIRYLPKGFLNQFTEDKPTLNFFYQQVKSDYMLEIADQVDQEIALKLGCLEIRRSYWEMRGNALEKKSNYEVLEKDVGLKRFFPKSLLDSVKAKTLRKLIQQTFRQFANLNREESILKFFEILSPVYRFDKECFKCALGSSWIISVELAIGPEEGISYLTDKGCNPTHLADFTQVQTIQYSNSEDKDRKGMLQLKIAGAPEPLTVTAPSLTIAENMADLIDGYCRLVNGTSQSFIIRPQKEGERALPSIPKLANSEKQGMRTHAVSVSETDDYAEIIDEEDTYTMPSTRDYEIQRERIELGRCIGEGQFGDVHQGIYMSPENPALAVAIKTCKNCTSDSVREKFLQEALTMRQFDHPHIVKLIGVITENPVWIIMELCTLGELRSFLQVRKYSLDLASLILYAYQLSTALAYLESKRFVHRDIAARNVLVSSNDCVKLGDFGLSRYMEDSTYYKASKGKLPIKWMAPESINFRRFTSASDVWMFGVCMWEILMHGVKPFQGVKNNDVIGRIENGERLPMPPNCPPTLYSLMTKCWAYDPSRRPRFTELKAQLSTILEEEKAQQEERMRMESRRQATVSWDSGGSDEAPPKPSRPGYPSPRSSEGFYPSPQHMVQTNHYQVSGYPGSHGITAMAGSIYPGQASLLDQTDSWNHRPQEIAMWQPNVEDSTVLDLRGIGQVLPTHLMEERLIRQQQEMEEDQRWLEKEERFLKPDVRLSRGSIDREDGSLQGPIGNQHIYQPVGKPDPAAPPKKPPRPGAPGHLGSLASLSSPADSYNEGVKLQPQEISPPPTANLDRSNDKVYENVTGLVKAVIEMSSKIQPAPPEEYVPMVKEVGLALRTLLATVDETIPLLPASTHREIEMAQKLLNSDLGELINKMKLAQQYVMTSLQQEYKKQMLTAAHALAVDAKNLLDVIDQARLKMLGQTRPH

[4] = system: Fibrinogen (Alexa647-labelled); test: Alexa647-fibrinogen binding to printed small molecules – biochemical, small-molecule microarray, 635/667 nm fluorescence, artefact control for SMM control-protein annotation, profiling panel (AID 1131); details: fibrinogen-A647 binding fluorescence, higher = more signal;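 further: z-score merges 667 nm fluorescence with per-spot signal-to-noise over triplicate slides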
[5] = biological target: Follistatin (Homo sapiens) (UniProt P19883); test: FST protein binding to printed compounds – biochemical, small-molecule microarray, 635/667 nm fluorescence, primary screen (AID 1132); details: 635 nm fluorescence, higher = more signal
Follistatin (Homo sapiens), sequence (P19883 whole entry, looked up): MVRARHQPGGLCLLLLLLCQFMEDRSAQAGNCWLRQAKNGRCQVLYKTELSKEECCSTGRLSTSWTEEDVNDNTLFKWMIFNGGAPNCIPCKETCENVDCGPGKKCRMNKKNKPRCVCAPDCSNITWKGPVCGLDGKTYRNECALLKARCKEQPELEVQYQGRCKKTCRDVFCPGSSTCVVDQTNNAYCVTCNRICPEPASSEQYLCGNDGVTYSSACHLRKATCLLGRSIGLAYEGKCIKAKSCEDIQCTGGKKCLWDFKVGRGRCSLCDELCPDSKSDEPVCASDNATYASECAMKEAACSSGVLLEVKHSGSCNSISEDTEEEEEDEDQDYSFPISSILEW

[6] = biological target: Fibroblast growth factor 2 (Homo sapiens) (UniProt P09038); test: basic fibroblast growth factor binding to printed compounds – biochemical, small-molecule microarray, 635/667 nm fluorescence, primary screen (AID 1133); details: FGF2, fluorescence 635/667, higher = more signal
Fibroblast growth factor 2 (Homo sapiens), sequence (P09038 whole entry, looked up): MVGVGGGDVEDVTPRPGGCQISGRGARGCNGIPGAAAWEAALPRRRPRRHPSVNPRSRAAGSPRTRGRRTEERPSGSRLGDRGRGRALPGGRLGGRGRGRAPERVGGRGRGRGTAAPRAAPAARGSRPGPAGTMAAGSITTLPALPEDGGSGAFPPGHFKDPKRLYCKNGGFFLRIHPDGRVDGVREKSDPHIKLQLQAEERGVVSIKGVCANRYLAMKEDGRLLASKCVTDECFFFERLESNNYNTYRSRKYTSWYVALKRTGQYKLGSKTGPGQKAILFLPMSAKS

[7] = JC-1 mitochondrial potential readout, lung cancer cells – cell-based, A549, JC-1 fluorescence, basal, 24 h, 100 nL, profiling panel (AID 1138); details: higher = more signal;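 further: A549 lung adenocarcinoma cells under basal conditions with no added stimulus; test concentration not given here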
[8] = system: Lefty1; test: Lefty1 protein binding to printed compounds – biochemical, small-molecule microarray, 635/667 nm fluorescence, primary screen (AID 1139); details: fluorescence 635/667, higher = more signal
[9] = system: wheat germ agglutinin (Triticum aestivum), Alexa647-labelled; test: Alexa647-WGA lectin binding to printed small molecules – biochemical, small-molecule microarray, 635/667 nm fluorescence, artefact control for SMM control-protein annotation, profiling panel (AID 1140); details: WGA-A647 binding, 635 nm fluorescence, higher = more signal;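 further: score merges 667 nm feature emission with signal to noise over triplicate slides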
[10] = biological target: Luciferin 4-monooxygenase (Photinus pyralis) (UniProt P08659); test: inhibition of purified Photinus pyralis luciferase – biochemical, luminescence, purified enzyme, 2006 set, primary screen (AID 1141); details: purified firefly luciferase, SteadyGlo luminescence, 30 min; higher = more signal, called active from +8 up or from −8 down;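 further: cell-free assay with purified firefly luciferase at 100 ng per well in PBS; test concentration not given here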
Luciferin 4-monooxygenase (Photinus pyralis), sequence (P08659 whole entry, looked up): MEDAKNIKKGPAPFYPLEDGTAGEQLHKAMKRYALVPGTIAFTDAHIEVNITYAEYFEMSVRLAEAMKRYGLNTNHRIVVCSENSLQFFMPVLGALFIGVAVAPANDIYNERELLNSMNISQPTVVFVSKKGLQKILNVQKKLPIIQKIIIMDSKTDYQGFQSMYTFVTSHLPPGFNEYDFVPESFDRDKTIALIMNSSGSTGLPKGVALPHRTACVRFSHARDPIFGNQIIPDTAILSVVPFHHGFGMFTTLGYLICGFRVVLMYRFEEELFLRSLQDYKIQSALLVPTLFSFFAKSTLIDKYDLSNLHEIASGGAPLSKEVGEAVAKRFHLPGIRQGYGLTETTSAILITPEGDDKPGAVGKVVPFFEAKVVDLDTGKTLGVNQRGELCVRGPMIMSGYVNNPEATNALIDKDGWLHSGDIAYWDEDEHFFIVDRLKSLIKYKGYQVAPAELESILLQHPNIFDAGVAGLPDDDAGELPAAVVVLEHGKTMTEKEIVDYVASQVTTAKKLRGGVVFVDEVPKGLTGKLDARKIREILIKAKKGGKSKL

[11] = system: Wnt5a (protein binding on small-molecule microarray); test: small molecules binding Wnt5a protein – biophysical, small-molecule microarray, 635/667 nm fluorescence, primary screen (AID 1142); details: 635 nm fluorescence, higher = more signal;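 further: fluorescence read at 667 nm with signal to noise per printed feature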
[12] = ATP-based viability of Huh7 replicon cells – cell-based, CellTiter-Glo luminescence, basal, 48 h, cytotoxicity control for HCV replication inhibitor project, primary screen (AID 1143); details: higher = more signal, called active from +8 up or from −8 down;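 further: Huh7 hepatoma cells carrying a hepatitis C replication reporter with no stimulus; test concentration not given here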
[13] = Pseudomonas biofilm growth suppression – PAO1 strain, BacTiter-Glo luminescence, LB-PBS, primary screen (AID 1144); details: P. aeruginosa PAO1 biofilm, 12 h, higher = more signal
[14] = basal CRE-LacZ reporter activity in PC12 – cell-based, unstimulated, primary screen (AID 1145); details: no forskolin, luminescence, 4.5 h, higher = more signal, called active from +8 up or from −8 down
[15] = forskolin-driven CRE-LacZ activity in PC12 – cell-based, CRE-LacZ reporter, forskolin-stimulated, primary screen (AID 1146); details: luminescence, 4.5 h, higher = more signal, called active from +8 up or from −8 down;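 further: PC12 cells with 6xCRE LacZ reporter stimulated by forskolin 10 µM; beta-galactosidase reporter signal reflecting CREB driven transcription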
[16] = biological target: Streptavidin (Streptomyces avidinii) (UniProt P22629); test: compounds binding control protein streptavidin – biophysical, small-molecule microarray, 635/667 nm fluorescence, artefact control for SMM compound annotation, primary screen (AID 1147); details: higher = more signal;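 further: signal reflects streptavidin binding to arrayed compounds as a control protein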
Streptavidin (Streptomyces avidinii), sequence (P22629 whole entry, looked up): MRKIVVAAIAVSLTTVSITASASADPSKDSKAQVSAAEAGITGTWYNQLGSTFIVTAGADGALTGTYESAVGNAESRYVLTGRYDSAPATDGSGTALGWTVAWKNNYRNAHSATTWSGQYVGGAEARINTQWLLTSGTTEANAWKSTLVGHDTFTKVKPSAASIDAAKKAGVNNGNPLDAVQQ

[17] = probe aInhba binding on compound microarray – biochemical, small-molecule microarray, 635/667 nm fluorescence, primary screen (AID 1148); details: higher = more signal;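 further: score merges 667nm spot fluorescence with signal-to-noise for antibody binding to printed compounds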
[18] = biological target: Torsin-1A (Homo sapiens) (UniProt O14656); test: TOR1A wild-type binding on microarray – cell lysate, small-molecule microarray, lysate, 635/667 nm, primary screen (AID 1149); details: COS7 hTOR1A-WT lysate, 635 nm fluorescence, higher = more signal
Torsin-1A (Homo sapiens), sequence (O14656 whole entry, looked up): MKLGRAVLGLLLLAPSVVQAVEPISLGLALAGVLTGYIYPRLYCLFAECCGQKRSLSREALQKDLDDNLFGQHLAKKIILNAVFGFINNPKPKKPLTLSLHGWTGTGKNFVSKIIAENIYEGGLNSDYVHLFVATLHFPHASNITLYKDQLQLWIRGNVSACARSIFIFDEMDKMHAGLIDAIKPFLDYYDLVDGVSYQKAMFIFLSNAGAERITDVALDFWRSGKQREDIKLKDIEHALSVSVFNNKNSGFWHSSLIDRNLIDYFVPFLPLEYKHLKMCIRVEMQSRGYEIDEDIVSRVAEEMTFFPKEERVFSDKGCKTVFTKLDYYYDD

[19] = biological target: Torsin-1A (Homo sapiens) (UniProt O14656); test: torsin A mutant lysate binding on microarrays – cell lysate, small-molecule microarray, COS7 lysate, 635/667 nm fluorescence, primary screen (AID 1150); details: COS7 hTOR1A mutant lysate, 635 nm fluorescence, higher = more signal;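 further: score pools 667 nm emission and signal to noise measuring lysate protein binding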
[20] = system: Sonic hedgehog protein (Shh); test: Sonic hedgehog microarray binding compounds – biochemical, small-molecule microarray, 635/667 nm fluorescence, primary screen (AID 1151); details: 635 nm fluorescence, higher = more signal;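 further: Shh protein binding to compounds spotted on small-molecule microarray slides; score combines spot fluorescence intensity with signal-to-noise across triplicate slides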

SMILES | composite z-score [1] | composite z-score [2] | composite z-score [3] | composite z-score [4] | composite z-score [5] | composite z-score [6] | z-score [7] | composite z-score [8] | composite z-score [9] | z-score [10] | composite z-score [11] | z-score [12] | z-score [13] | z-score [14] | z-score [15] | composite z-score [16] | composite z-score [17] | composite z-score [18] | composite z-score [19] | composite z-score [20]
CN1C(=O)C2C=CC(C(O)COCc3ccccc3)N(Nc3ccccc3)C2C1=O (stereo not given) | 0.563 | 0.593 | 0.324 | 0.711 | 0.433 | -0.11 | 1.64 | 0.135 | 0.681 | 0.982 (inactive) | 0.122 | 0.631 (inactive) | -0.0726 (inactive) | 1.59 (inactive) | -0.236 (inactive) | 0.37 | -0.018 | -0.24 | 0.162 | 0.0686
OCc1ccc(-c2cc[n+](Cc3cccc(OC(F)(F)F)c3)cc2)cc1 | 2.33 | 1.07 | 0.0665 | 0.708 | 1.45 | 1.25 | -0.884 | 1.47 | 0.528 | 0.194 (inactive) | 0.252 | -1.64 (inactive) | -0.473 (inactive) | -0.374 (inactive) | -0.119 (inactive) | 1.24 | -0.0221 | 1.18 | 1.12 | 1.98
O=C1C[C@@](C(=O)O)(c2ccc([N+](=O)[O-])cc2)[C@@H](c2ccc(CO)cc2)N1CC12CC3CC(CC(C3)C1)C2 | 1.2 | 1.19 | 0.486 | 0.732 | 0.563 | -0.119 | 2.19 | 0.43 | 1.02 | -0.162 (inactive) | 0.319 | -5.13 (inactive) | -1.03 (inactive) | -0.322 (inactive) | 0.351 (inactive) | 0.791 | -0.0759 | 0.734 | 0.949 | 1.76
C=CC[C@]1(C(=O)N(C)C)N=C(c2ccc(OCCCO)cc2)O[C@H]1c1ccccc1 | 0.661 | 1.23 | 1.04 | 0.951 | 0.915 | -0.165 | -0.259 | 0.457 | 0.149 | -1.52 (inactive) | 0.902 | -4.69 (inactive) | -0.87 (inactive) | -0.38 (inactive) | -1.19 (inactive) | 0.197 | 0.0471 | 0.62 | 1.27 | 0.757
COCC(=C=CC[C@@H](O)c1ccccc1OCCO)C[C@@H](O)COCc1ccccc1 | 0.477 | 1.01 | -0.134 | 0.357 | 0.403 | 0.456 | 1.8 | 0.317 | 1.05 | -2.4 (inactive) | 0.561 | -1.43 (inactive) | -0.137 (inactive) | 8.9 (active) | -1.46 (inactive) | -0.236 | 0.799 | 1.26 | 0.717 | 0.709
